Usually inhibition stands for the change of the read-out against control, counted positive when it falls.

The whole screen tested about 96,000 compounds, of which about 19,000 (20%) were called active. Not all results are given here. A number with no mark means an inactive call.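 Rule for the calls: active = blocking of liver enzyme CYP2C9 beyond about 50% at 5 µM (limit read from the data); inactive = the rest.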

The target of this assay is Cytochrome P450 2C9 (Homo sapiens) (UniProt P11712). Put plainly: blockers of cytochrome P450 2C9 activity – biochemical, luminescence, ADME assay, primary screen (AID 777). Conditions: CYP2C9 Supersomes, luciferin-H conversion, at 5 µM, hits give high values.
Chain of Cytochrome P450 2C9 (Homo sapiens) (P11712 whole entry, looked up): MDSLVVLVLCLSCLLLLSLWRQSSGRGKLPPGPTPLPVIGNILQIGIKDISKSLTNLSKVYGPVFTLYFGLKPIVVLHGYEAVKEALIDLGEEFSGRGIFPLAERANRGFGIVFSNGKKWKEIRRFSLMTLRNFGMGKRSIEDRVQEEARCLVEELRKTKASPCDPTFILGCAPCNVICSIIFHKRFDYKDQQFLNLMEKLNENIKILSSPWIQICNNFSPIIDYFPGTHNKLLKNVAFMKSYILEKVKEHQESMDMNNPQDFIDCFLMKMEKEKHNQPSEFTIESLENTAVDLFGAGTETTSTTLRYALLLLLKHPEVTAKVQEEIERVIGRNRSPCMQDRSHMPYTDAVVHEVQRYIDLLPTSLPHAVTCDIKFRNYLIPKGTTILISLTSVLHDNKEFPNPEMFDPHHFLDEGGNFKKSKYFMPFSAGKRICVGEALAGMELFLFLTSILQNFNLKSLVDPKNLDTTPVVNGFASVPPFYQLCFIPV
Turning to `COc1ccc(CCn2c(NCCCN3CCOCC3)nc3c2c(=O)[nH]c(=O)n3C)cc1`, the inhibition is 16.8%.
As for `CCOc1ccc(C2C(C(=O)O)c3ccccc3C(=O)N2CCN2CCOCC2)cc1` (centres undefined), the inhibition was -15.8%.
As for `CCCCC(=O)N1CC2(C)CN(C(=O)CCCC)CC(C)(C1)C2=O`, the inhibition is -4%.
`CC(=C1C(=O)c2ccccc2C1=O)N1CCN(c2ccccn2)CC1`: the inhibition is 17.1%.
As for `COc1cc(C2CC(=O)N3CN(Cc4ccccc4)CSC3=C2C#N)ccc1OCc1ccccc1` (centres undefined), the inhibition is 86.4% (active).
Regarding `O=C(Nc1ccc2c(c1)OCCO2)C(c1ccc(F)cc1)N1CCCCC1` (centres undefined), the inhibition was 67.1% (active).
On to `COC(=O)c1ccc(NC(=O)C(C)N2C(=O)c3ccccc3C2=O)cc1` (centres undefined), for which the inhibition was 26.7%.
Regarding `CCOc1ccc(C(CCc2ccccc2)NC(=O)c2ccc(OC)c(OC)c2)cc1OCC` (centres undefined), the inhibition was 76.1% (active).
For the compound `Cc1ccc(NC(=S)NCCN2CCOCC2)cc1`, the inhibition was -12.4%.
Turning to `CCOC(=O)CSc1nc2sc3c(c2c(=O)[nH]1)CC(C)(C)OC3`, the inhibition was 15.3%.
Regarding `CSc1cccc(NC(=O)CSc2ccccc2)c1`, the inhibition was 73.2% (active).
Regarding `COc1ccc(OC)c(NC(=O)CCN2CCC(C)CC2)c1`, the inhibition was 5.1%.
As to `Fc1ccccc1CCNc1nnnn1-c1ccccc1`, the inhibition is 31.4%.
Take `O=C(NCCC1=CCCCC1)C1CCN(Cc2cnn(-c3ccccc3)c2-n2cccc2)CC1`: the inhibition was 48.5%.
For `c1ccc2c(-c3nn4nnnc4c4ccccc34)cccc2c1`, the inhibition is 13.8%.
`Cn1c(=O)c2c(n(Cc3ccccc3)c1=O)NC(=O)C2CC(=O)N1CCc2ccccc2C1` (centres undefined): the inhibition was -4.4%.
Regarding `O=c1[nH][nH]c(=O)c2cc(N3CCCC3)ccc12`, the inhibition was 2.6%.
Turning to `COc1ccc(S(=O)(=O)N2CCCC(C(=O)Nc3ccc(NC(=O)c4ccccn4)cc3)C2)cc1` (centres undefined), the inhibition is -18.5%.
`COc1ccc(C2N=C(N)N=C(N)N2c2ccccc2)cc1OC` (centres undefined): the inhibition was -7%.
Consider `COc1ccc(-c2cc(C3CCN(c4ncccc4[N+](=O)[O-])CC3)[nH]n2)cc1`, for which the inhibition was 97.2% (active).
To `O=C(COc1ccc(Cl)cc1)N1CCN(c2cccc(C(F)(F)F)c2)CC1` belongs 13.6%.
Regarding `Cc1n[nH]c(=S)n1/N=C/c1ccc(Br)o1`, the inhibition is 4.5%.
In the case of `O=C(N1CCOCC1)N(Cc1ccccc1)c1ccccn1`, the inhibition is 8.5%.
As to `Cc1ccc(S(=O)(=O)NCc2cn3ccsc3n2)c(C)c1`, the inhibition is 21.3%.
As for `CSCCC(Nc1nc2ccccc2s1)C(=O)O` (centres undefined), the figure is 25.8%; as for `O=C(c1ccccc1)c1cc(-c2ccccn2)c(N2CCOCC2)s1`, 25%; as for `CCCCCCNC(=O)CSc1nccn1Cc1ccccc1`, 77.3% (active).
With `COc1ccc(NC(=O)C(CC(C)C)NS(=O)(=O)c2ccc3c(c2)CCN3C(C)=O)cc1OC` (centres undefined), the inhibition was 7.4%.
As for `COCC(C)n1c(SCc2ccc(C(=O)OC)o2)nc2ccccc2c1=O` (centres undefined), the figure is 52.9% (active).

The values are drawn from PubChem BioAssay AID777 (Sanford-Burnham Center for Chemical Genomics, 2007).
